About 83,000 compounds went through this panel and 20% of them were active in at least one assay; those are over-represented in the sample as a whole.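 Each cell line was grown in a 96-well plate and treated with one concentration of compound for 48 hours. Values below 10 were considered active.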 Unmarked numbers belong to inactive results. Calls of active or inactive are those of the source.
Experiments:
Test in all cases: NCI-60 one-dose screen, 48 h (100 = growth as untreated, 0 = no growth, -100 = all killed)
Settings in all cases: 10 µM
HOP-92 NSCLC = tested on: HOP-92 NSCLC
786-0 renal = tested on: 786-0 renal
SN12C renal = tested on: SN12C renal
UO-31 renal = tested on: UO-31 renal
TK-10 renal = tested on: TK-10 renal
ACHN renal = tested on: ACHN renal
A498 renal = tested on: A498 renal
CCRF-CEM leukemia = tested on: CCRF-CEM leukemia
RPMI-8226 leukemia = tested on: RPMI-8226 leukemia
OVCAR-8 ovarian = tested on: OVCAR-8 ovarian
OVCAR-4 ovarian = tested on: OVCAR-4 ovarian
SK-OV-3 ovarian = tested on: SK-OV-3 ovarian
IGROV1 ovarian = tested on: IGROV1 ovarian
NCI/ADR-RES ovarian = tested on: NCI/ADR-RES ovarian
BT-549 breast = tested on: BT-549 breast
MDA-MB-435 melanoma = tested on: MDA-MB-435 melanoma
MCF7 breast = tested on: MCF7 breast
HCT-116 colon = tested on: HCT-116 colon
HCC-2998 colon = tested on: HCC-2998 colon
KM12 colon = tested on: KM12 colon

SMILES | growth (HOP-92 NSCLC) | growth (786-0 renal) | growth (SN12C renal) | growth (UO-31 renal) | growth (TK-10 renal) | growth (ACHN renal) | growth (A498 renal) | growth (CCRF-CEM leukemia) | growth (RPMI-8226 leukemia) | growth (OVCAR-8 ovarian) | growth (OVCAR-4 ovarian) | growth (SK-OV-3 ovarian) | growth (IGROV1 ovarian) | growth (NCI/ADR-RES ovarian) | growth (BT-549 breast) | growth (MDA-MB-435 melanoma) | growth (MCF7 breast) | growth (HCT-116 colon) | growth (HCC-2998 colon) | growth (KM12 colon)
CC(=O)Oc1ccccc1C(=O)[Se]C(=NC(C)C)NC(C)C | -49.2% (active) | -95.9% (active) | -78.7% (active) | -100% (active) | -98.5% (active) | -80.8% (active) | -24.8% (active) | -1.77% (active) | -20% (active) | -86.3% (active) | -56% (active) | -95.6% (active) | -89.8% (active) | -25.3% (active) | -94.7% (active) | -94.1% (active) | -55% (active) | -82.4% (active) | -91% (active) | -89.6% (active)
COc1ccc(/C=C/C(=O)c2nc3ccccc3n2Cc2ccc(Br)cc2)cc1 | 64.2% | 64.7% | 90.4% | 52.4% | 110% | 77.5% | 122% | 18.7% | 22.5% | 77.5% | 66.1% | 91.7% | 65.8% | 61.5% | 70.3% | 61.1% | 9.99% (active) | 32% | 54.2% | 61.5%
COc1ccc2cc([C@H](C)C(=O)[Se]CCC#N)ccc2c1 | -82.1% (active) | -83.9% (active) | -16.8% (active) | -71.2% (active) | -90.4% (active) | -50% (active) | -71.1% (active) | 7.91% (active) | -17.8% (active) | -82.9% (active) | -44.3% (active) | -70.6% (active) | -51.7% (active) | -14.4% (active) | -8.75% (active) | -69.7% (active) | -8.25% (active) | -62% (active) | 10.1% | 5.84% (active)
COc1cc(OC)c(S(=O)(=O)N(CCCl)CCCl)cc1C(=O)/C=C/c1ccc(C)cc1 | 70.5% | 14.2% | 53.6% | 55.6% | 106% | 64.9% | 110% | 70.7% | 59.9% | 54.2% | 52.2% | 74.5% | 86.8% | 63.2% | 93.8% | 79.5% | 63.6% | 58% | 93.6% | 81.1%
C#CC[Se]C(=O)c1ccc(C(=O)[Se]CC#C)s1 | 157% | 82.2% | 85.9% | 47.8% | 84.8% | 43.6% | 101% | 77.4% | 86% | 75.6% | 103% | 110% | 85.5% | 76.1% | 101% | 95.8% | 91.5% | 14% | 94.7% | 42.8%
C[C@H]1[C@H](OC(=O)CCC(=O)N(CCCc2cn(-c3ccc([N+](=O)[O-])cc3)nn2)CCNc2ccnc3cc(Cl)ccc23)O[C@@H]2OC3(C)CC[C@H]4[C@H](C)CC[C@@H]1[C@@]24OO3 | 24.9% | 47.1% | 54.9% | 18.3% | 51.2% | 37.5% | 116% | 26.3% | 28.7% | 23.7% | 41.8% | 98.2% | 44.9% | 30.6% | 43% | 31.5% | 10.4% | 31.1% | 49.9% | 33.6%
CC[C@@]12CC(C(=O)OC)=C3Nc4cc5c(cc4[C@@]34CCN(C[C@H]3O[C@H]31)[C@@H]24)[C@@H]1[C@H](O5)[C@@H](O)[C@@]2(CC)CC(C(=O)OC)=C3Nc4cc(OC)ccc4[C@@]34CCN1[C@@H]24 | 21.2% | 22.2% | 27.1% | 10.1% | 16.2% | 17.8% | -15.3% (active) | 15% | 0.732% (active) | 25.5% | 5.36% (active) | 14.4% | 2.51% (active) | 1.32% (active) | -16.9% (active) | 9.48% (active) | 2.22% (active) | -0.466% (active) | -65% (active) | 10.2%
CC(C)N=C([Se])NC(=O)c1ccccc1 | -34.3% (active) | -93.6% (active) | -59.8% (active) | -99% (active) | -71.2% (active) | -51.2% (active) | -29.4% (active) | 5.47% (active) | 0.145% (active) | -65.2% (active) | 3.7% (active) | -57.2% (active) | -54.5% (active) | -11% (active) | 40.6% | 22.5% | -29.1% (active) | 1.38% (active) | -35.5% (active) | -8.34% (active)
CC12CCC3(CCC(=O)NCCCNc4ccnc5cc(Cl)ccc45)[C@@](C)(OO[C@]3(C)O1)O2 | 3.32% (active) | -22.7% (active) | -15.1% (active) | -50.1% (active) | -17.8% (active) | -10.1% (active) | 85.3% | 3.78% (active) | 22.2% | -1.11% (active) | 33.1% | 13.1% | -23.3% (active) | -14.7% (active) | -7.38% (active) | 18.3% | 9.36% (active) | 9.58% (active) | 22.8% | 9.24% (active)
CC(=C\C(=O)Oc1ccc2c3c1OC1C(O)CCC4(O)C(C2)N(CC2CCC2)CCC314)/C=C1\CCCc2ccccc21 (stereo not drawn) | 34.2% | 45.1% | 60.9% | 33.8% | 65.2% | 84.9% | 125% | – | 30.1% | 76.9% | 55.6% | 80.9% | 67.1% | 63.8% | 58.7% | 61.8% | 35.3% | 28.6% | 31.2% | 40.5%
C[C@H]1[C@@H](Oc2ccc(-c3cn(-c4ccnc5cc(Cl)ccc45)nn3)cc2)O[C@@H]2OC3(C)CC[C@H]4[C@H](C)CC[C@@H]1[C@@]24OO3 | 29.4% | 35.1% | 24.3% | 10.7% | 35.4% | 14.3% | 95% | 38.8% | 23% | 16% | 40.9% | 52.3% | 34.3% | 19.6% | 24.9% | 35.6% | 19.3% | 15.8% | 48.8% | 25.6%
O=C(/C=C/c1cccc(Br)c1)c1nc2ccccc2n1Cc1ccc(Br)cc1 | -48.8% (active) | -79% (active) | -10.1% (active) | -57.3% (active) | 10.4% | -30.5% (active) | 81.5% | -15.6% (active) | -34.8% (active) | -8.23% (active) | 35.3% | 65.4% | -8.02% (active) | -48.8% (active) | -44.7% (active) | -31.2% (active) | -32.8% (active) | -96% (active) | -94.7% (active) | 6.51% (active)
COC(=O)C[C@](O)(CCCC(C)C)C(=O)O[C@H]1C(OC)=C[C@@]23CCCN2CCc2cc4c(cc2[C@@H]13)OCO4 | – | 2.04% (active) | 6.06% (active) | 6.22% (active) | 4.08% (active) | -8.49% (active) | -17.2% (active) | 0.557% (active) | -20.7% (active) | -21.3% (active) | -9.31% (active) | 0.521% (active) | 8.76% (active) | 14.1% | -17.8% (active) | 1.79% (active) | -6.98% (active) | -7.84% (active) | -36.4% (active) | 0.453% (active)
O=C(/C=C/c1ccc(Cl)cc1Cl)c1nc2ccccc2n1Cc1ccc(F)cc1 | 36.6% | 19.8% | 60.4% | 36.5% | 93.6% | 48.7% | 94.8% | -10.2% (active) | -31.1% (active) | 56% | 63.2% | 103% | 47% | 42.2% | 24.4% | 43.9% | 5.98% (active) | 7.22% (active) | 27.3% | 53%
